Most compounds without a hit are left out; they make up all but 12% or so of the library.
Sm TGR inh: S. mansoni TGR enzyme inhibition; actives 3% (n = 360,000); purified TGR, DTNB reduction, TNB absorbance 405 nm; Potency, µM (top dose mostly 114 µM), for inactives: at the top dose activity change, negative = inhibition, hits mostly inhibitors; Q962Y6; AID 485364; also: % is scaled to controls: 0 for no effect and ±100 for the full control effect; nearly all actives have a fitted effect of over 60% in size
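Kinetic colorimetric format: TGR-catalysed, NADPH-driven DTNB reduction monitored via TNB absorbance. Enzyme dispensed at 20 nM; compound exposure 15 min at room temperature before reaction start.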
Pf growth 48h: inhibits P. falciparum growth in the first generation, 48 h. actives 5.9% (n = 310,000). P. falciparum luciferase growth in erythrocytes, 48 h. Potency, µM (series often up to 28.7 µM), for inactives: at the top dose activity change, negative = inhibition, most hits filed as inhibitors; also: % is scaled to controls: 0 for no effect and ±100 for the full control effect
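Erythrocytes infected with P. falciparum carrying an integrated firefly luciferase reporter (2% hematocrit, 0.1% parasitemia final) were exposed to compounds in RPMI 1640 with 0.5% Albumax at 37 C, 5% CO2. Growth inhibition was scored as reduced luminescence.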
SARS PLpro yeast: inhibitors of SARS-CoV papain-like protease in yeast | S. cerevisiae expressing SARS-CoV PLpro, growth rescue | Potency, µM (doses to about 32.9 µM), for the others: at the top dose activity, positive = growth rescue, usual class: activators | actives 0.19% (n = 330,000) | AID 485353; calls by dose curve; also: 0% is about no effect; nearly all actives have a fitted effect of over 55% in size
AmpC inh detg: inhibitors of E. coli AmpC beta-lactamase with detergent; AmpC hydrolysis of nitrocefin, absorbance 480 nm, 0.01% Triton; actives 0.041% (n = 370,000); P00811; Potency, µM (series often up to 114 µM), for inactives: top-dose activity change, negative = inhibition, hits mostly inhibitors; AID 485294;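 also: 0% = no-compound wells and -100% = no-enzyme wells; nearly all actives have a fitted effect of over 25% in size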
Target sequence (P00811 whole entry, looked up): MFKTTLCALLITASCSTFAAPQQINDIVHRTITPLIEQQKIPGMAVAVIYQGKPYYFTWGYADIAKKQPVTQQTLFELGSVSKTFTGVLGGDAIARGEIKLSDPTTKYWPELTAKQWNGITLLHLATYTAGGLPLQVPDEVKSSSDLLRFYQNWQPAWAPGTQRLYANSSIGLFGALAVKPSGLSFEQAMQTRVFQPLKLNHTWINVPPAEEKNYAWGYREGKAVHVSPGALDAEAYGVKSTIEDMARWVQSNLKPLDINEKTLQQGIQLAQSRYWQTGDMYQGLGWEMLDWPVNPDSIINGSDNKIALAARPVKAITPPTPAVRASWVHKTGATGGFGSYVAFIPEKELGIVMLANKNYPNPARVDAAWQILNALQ
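AmpC (5.3 nM in the dispensed reagent) in 20 mM phosphate pH 7.0 with 0.01% (detergent screen) or 0.0001% Triton X-100 was preincubated with compounds for 15 min at room temperature. Nitrocefin was then added from an 800 uM solution, and hydrolysis was followed at 480 nm.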
Pf growth 96h: inhibits malaria parasite growth, 96 h | P. falciparum luciferase reporter growth, 96 h | Potency, µM (doses to about 28.7 µM), without a hit: at the top dose activity change, negative = inhibition, most hits filed as inhibitors | actives 6.9% (n = 320,000) | AID 504834; also: % is scaled to controls: 0 for no effect and ±100 for the full control effect
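Plates of compound plus infected erythrocytes (2% hematocrit, 0.05% parasitemia final) incubate 96 hours, 37 C, 5% CO2. Detection reagent added; reduced luminescence from the parasites' luciferase reporter flags inhibition.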
AmpC inh no detg: AmpC beta-lactamase inhibition without detergent; Potency, µM (highest dose often 57.1 µM), inactives show top-dose activity change, negative = inhibition, hits mostly inhibitors; P00811; AmpC nitrocefin hydrolysis, absorbance 480 nm, 0.0001% Triton; AID 485341; actives 0.52% (n = 330,000);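 also: plate controls were no compound for no effect and no enzyme for full effect; nearly all actives have a fitted effect of over 20% in size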
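AmpC (5.3 nM in the dispensed reagent) in 20 mM phosphate pH 7.0 with 0.01% (detergent screen) or 0.0001% Triton X-100 was preincubated with compounds for 15 min at room temperature. Nitrocefin was then added from an 800 uM solution, and hydrolysis was followed at 480 nm.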
* hit, by the source's call; [ ] = remark or other dose. Unless noted, calls follow the shape of the dose curve; as a rule, active = well fitted curve in the direction sought with a large enough effect; inconclusive = small, poorly fitted or top-dose-only effect, or another doubt; inactive = no such curve, though single readings can be large; an effect the other way counts as inactive or inconclusive. Potency is read from the fitted curve at half-maximal effect.

Screening S=C1NC2=C(CCCC2=C2SCCS2)C(c2ccccc2)N1 (configuration not stated) returned Sm TGR inh 44.3%, Pf growth 48h -18.2%, SARS PLpro yeast 1.7%, AmpC inh detg 3.0%, Pf growth 96h inconclusive and AmpC inh no detg -49.6%.
`Cc1ccc2c(c1)c1c(c(=O)n(-c3cccc(Cl)c3)c(=O)n1C)n2C` gave Sm TGR inh 1.0% and AmpC inh detg 16.9%.
`COc1ccc(NC(=O)CN(C)S(=O)(=O)c2ccc3c(c2)CC(C)N3C(C)=O)c(OC)c1` (configuration not stated) gave Sm TGR inh 2.4%, Pf growth 48h inconclusive, SARS PLpro yeast -0.8%, AmpC inh detg -7.5%, Pf growth 96h 7.38µM* and AmpC inh no detg 3.4%.
Screening Cn1c(=O)c(C(=O)CCl)c(N)n(CC2CC2)c1=O returned Sm TGR inh 14.1µM*, Pf growth 48h -5.3%, SARS PLpro yeast -2.4%, AmpC inh detg inconclusive, Pf growth 96h inconclusive and AmpC inh no detg 0.3%.
For N#C/C(=C\c1ccc(Sc2nc3ccccc3[nH]2)o1)c1ccccc1 the results were Sm TGR inh -25.2%, SARS PLpro yeast -10.5%, AmpC inh detg inconclusive, Pf growth 96h -76.3% and AmpC inh no detg -38.6%.
`CCOc1ccc(OCC(=O)Nc2c(C(=O)Nc3ccc(C)cc3)oc3ccccc23)cc1` gave Sm TGR inh -3.3% and AmpC inh detg -1.6%.
For COC(=O)c1cc2oc(C)cc2n1CC(=O)Nc1ccc(OC)c(OC)c1 the results were Sm TGR inh -13.9% and AmpC inh detg -2.0%.
CC1CCN(S(=O)(=O)c2nnc(NC(=O)c3ccccc3Br)s2)CC1 was read as Sm TGR inh 2.9%, Pf growth 48h 38.3%, SARS PLpro yeast 1.9%, AmpC inh detg -17.8%, Pf growth 96h -24.5% and AmpC inh no detg -33.8%.
For COC(=O)c1ccc(NC(=O)C(=O)N2CCN(C(=S)Nc3ccc(C)cc3)CC2)cc1 the results were Sm TGR inh -0.3%, Pf growth 48h -18.9%, SARS PLpro yeast 5.3%, AmpC inh detg -4.8%, Pf growth 96h 0.37µM* and AmpC inh no detg -18.7%.
For CCOC(=O)c1cc(-c2ccccc2)sc1NC(=O)C(C)C the results were Sm TGR inh 0.4%, Pf growth 48h inconclusive, SARS PLpro yeast 19.6%, AmpC inh detg inconclusive, Pf growth 96h inconclusive and AmpC inh no detg 16.4%.
Screening OCCCc1nc2ccccc2n1CCc1ccccc1 returned Sm TGR inh -15.4%, Pf growth 48h inconclusive, SARS PLpro yeast 14.5%, AmpC inh detg -8.2%, Pf growth 96h inconclusive and AmpC inh no detg 0.0%.
CCNC(=S)Nc1cccc(S(=O)(=O)NC2=NCCC2)c1 was read as Sm TGR inh -28.0%, Pf growth 48h -22.4%, SARS PLpro yeast 0.9%, AmpC inh detg -3.3%, Pf growth 96h inconclusive and AmpC inh no detg -26.3%.
`CCOC(=O)c1[nH]c(C)c(C(=O)Nc2ccc(C)c(C)c2)c1C` gave Sm TGR inh -2.4%, SARS PLpro yeast -9.5%, AmpC inh detg -10.0%, Pf growth 96h 5.86µM* and AmpC inh no detg 31.4%.
`O=C(Nc1ccc(F)cc1F)c1cc(CN2CCOCC2)on1` gave Sm TGR inh -0.5% and AmpC inh detg 25.3%.
`Cc1cccc(N2C(=O)C(CC(=O)Nc3cccc(F)c3)N(Cc3cccs3)C2=O)c1` (configuration not stated) gave Sm TGR inh 3.3% and AmpC inh detg 21.6%.
`CCc1ccc(-c2cc(C)no2)cc1S(=O)(=O)Nc1cccc(CN2CCCC2)c1` gave Sm TGR inh -9.9%, Pf growth 48h 9.28µM*, SARS PLpro yeast 19.7%, AmpC inh detg -3.8%, Pf growth 96h -32.2% and AmpC inh no detg -1.8%.
C=CCn1c(SCC2=C(C(=O)OCC)C(C)NC(=O)N2)nnc1C1CCCCC1 (configuration not stated) was read as Sm TGR inh 0.9%, Pf growth 48h 11.7µM*, SARS PLpro yeast 6.2%, AmpC inh detg 0.5%, Pf growth 96h 2.6% and AmpC inh no detg 4.5%.
For O=[N+]([O-])c1ccc(N2CCCC2)c2ccncc12 the results were Sm TGR inh 2.8%, Pf growth 48h inconclusive, SARS PLpro yeast -8.1%, AmpC inh detg -2.0%, Pf growth 96h -5.7% and AmpC inh no detg -20.2%.
Screening O=C(NCCN1CCOCC1)c1cccc(S(=O)(=O)Nc2ccc(Br)cc2)c1 returned Sm TGR inh 4.6%, Pf growth 48h inconclusive, SARS PLpro yeast -1.6%, AmpC inh detg 3.8%, Pf growth 96h -7.1% and AmpC inh no detg -17.6%.
COc1ccc(OCCC(=O)Nc2cc(C)on2)cc1 was read as Sm TGR inh 39.8µM*, Pf growth 48h -7.3%, SARS PLpro yeast -11.0%, AmpC inh detg 2.1% and AmpC inh no detg -5.3%.
Screening C[C@H]1c2cccc(O)c2C(O)=C2C(=O)[C@]3(O)C(O)=C(C(N)=O)C(=O)[C@@H](N(C)C)[C@@H]3[C@@H](O)[C@@H]21 returned Sm TGR inh 28.3%, Pf growth 48h 4.65µM*, SARS PLpro yeast -0.5%, AmpC inh detg 3.0%, Pf growth 96h 0.738µM* and AmpC inh no detg -36.8%.
COc1ccc(OCC(=O)Nc2ccc3c(c2)nc(CCN2CCOCC2)n3C)cc1 was read as Sm TGR inh -0.3%, Pf growth 48h inconclusive, SARS PLpro yeast 1.1%, AmpC inh detg -12.3%, Pf growth 96h 3.4%[5.75 µM] and AmpC inh no detg 6.0%.
CC(C)(C)c1ccc(OCC(O)CN(CCO)CC(O)Cn2ccc3ccccc32)cc1 (configuration not stated) was read as Sm TGR inh -1.5%, Pf growth 48h 11.7µM*, SARS PLpro yeast -18.2%, AmpC inh detg inconclusive, Pf growth 96h inconclusive and AmpC inh no detg 70.9%.
Screening Cc1ccc(C2SCC(=O)N2Cc2ccccc2)cc1 (configuration not stated) returned Sm TGR inh -2.9%, Pf growth 48h -2.9%, SARS PLpro yeast 0.5%, AmpC inh detg -5.1%, Pf growth 96h 13.1µM* and AmpC inh no detg -11.1%.
`CCOC(=O)Cn1c(=NC(=O)CC)sc2c(C)cc(C)cc21` gave Sm TGR inh 0.1%, Pf growth 48h inconclusive, SARS PLpro yeast 1.7%, AmpC inh detg 1.0%, Pf growth 96h -4.7% and AmpC inh no detg -14.7%.

Screens: PubChem, National Center for Advancing Translational Sciences (NCATS)
